Inconclusive results are not listed. Values without a mark were called inactive. Calls follow the shape of the dose curve; as a rule, active = well fitted curve in the direction sought with a large enough effect; inconclusive = small, poorly fitted or top-dose-only effect, or another doubt; inactive = no such curve, though single readings can be large or run the other way.
assay: qHTS Assay for Inhibitors of Histone Lysine Methyltransferase G9a: Hit Confirmation in b-rIgG Counterscreen; details: AlphaScreen b-rIgG bead counterscreen, signal interference; series mostly up to 55.7 µM; activity change, negative = inhibition: at the top concentration
From the text: Methylated lysines, on the N-terminal tails of histone proteins serve as epigenetic markers to recruit factors that can then modify local chromatin structure to lead to functional consequences. G9a and other members of the SUV39 family of the SET domain-containing superfamily of histone lysine methyltransferases (HMT) have been identified to specifically methylate Lys9 of histone H3 (H3K9). G9a catalyzes the mono- and di-methylation of H3K9 in mammalian euchromatic regions, where the resulting H3K9me2 is indicative of transcriptional repression. […] The inhibition of G9a will result in transcriptional activation and work synergistically with DNA methyltransferase and histone deacetylase inhibitors, to kill cancer cells. This qHTS assay for identification of G9a inhibitors is a chemiluminescence based AlphaScreen (PerkinElmer). Methylation of biotinylated-histone peptide is measured through specific antibody-based detection, in conjunction with streptavidin-coated donor and anti-IgG antibody-coated acceptor beads. The method is particularly well suited for detection of inhibitors acting by the desired histone peptide competitive mechanism and is applicable to testing other HMTs. Although AlphaScreen has significant advantages with its utility in a variety of epigenetic target assays, the primary screening data provided in this deposition should be used with caution due to the prevalence of screening artifacts. Because an AlphaScreen counterscreen is highly recommended to be run against any putative actives to eliminate non specific artifacts, this assay was used as a counterscreen. Quinn et al. A chemiluminescence-based method for identification of histone lysine methyltransferase inhibitors. Mol Biosyst 6(5): 782-8. 2010. PMID: 20567762 [2] Baell,Holloway. New substructure filters for removal of pan assay interference compounds (PAINS) from screening libraries and for their exclusion in bioassays. J Med Chem. 53(7):2719-40. 2010. PMID: 20131845 NIH Chemical Genomics Center [NCGC] NIH Molecular Libraries Probe Production Network [MLPCN] MLPCN Grant: MH084681-02 Assay Submitter (PI): Structural Genomic Consortium - Toronto, Peter Brown
Biotinylated rabbit-IgG (b-rIgG) (Santa Cruz Biotechnology, Inc., Santa Cruz, CA) was added to 1,536-well plates in a 3 uL dispense. Compounds were added in a 23 nL pin-transfer step, and plates were incubated at room temperature for 15 min. Streptavidin-coated donor and anti-rIgG acceptor AlphaScreen beads were added (1 uL) for final concentrations of 20 ug/mL each bead and 1 nM b-rIgG, and plates read on the Envision after a 15 min incubation at room temperature in the dark.

SMILES	activity change, negative = inhibition
CCc1nnc(NC(=O)c2cccc(C(=O)Nc3nnc(CC)s3)n2)s1	31.5%
COc1nc(Nc2nc3ccccc3c(=O)[nH]2)nc2ccc(C)cc12	34.5%
